According to article PMC7862700, “An all-to-all approach to the identification of sequence-specific readers for epigenetic DNA modifications on cytosine”:

What was measured:
Test in all cases: DAPPL (digital affinity profiling via proximity ligation, sequencing); 10 mM Tris-HCl pH 7.5, 50 mM NaCl, 1 mM DTT, 4% glycerol, room temperature, 30 min; GST-TFs on glutathione beads, 16-mer random dsDNA library, 0.1% formaldehyde crosslink after washing; high values mean tight binding
Details in all cases: protein: recombinant; tags: N-terminal GST; dsDNA, one strand shown
FLI1 = target: T1, FLI1 (Homo sapiens, UniProt Q01543 1-452)
T1 sequence: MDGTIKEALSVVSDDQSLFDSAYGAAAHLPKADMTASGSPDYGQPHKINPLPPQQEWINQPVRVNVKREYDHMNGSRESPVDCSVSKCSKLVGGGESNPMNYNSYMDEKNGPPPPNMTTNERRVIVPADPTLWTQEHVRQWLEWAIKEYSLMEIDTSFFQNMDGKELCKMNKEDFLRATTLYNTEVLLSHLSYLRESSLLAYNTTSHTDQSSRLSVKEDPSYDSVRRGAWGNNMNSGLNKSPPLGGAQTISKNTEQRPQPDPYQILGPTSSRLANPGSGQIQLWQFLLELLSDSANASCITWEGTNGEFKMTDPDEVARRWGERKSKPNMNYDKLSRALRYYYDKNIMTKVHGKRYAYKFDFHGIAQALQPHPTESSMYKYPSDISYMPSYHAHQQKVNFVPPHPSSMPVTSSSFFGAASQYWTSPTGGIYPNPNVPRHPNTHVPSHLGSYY
How it was run: (§1)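 Each value of binding signal is a hexamer's read frequency for a factor divided by the same hexamer's frequency in the tag-only sample. Barcoded, bead-captured GST fusions of human transcription factors made in yeast were pooled with that sample and incubated with 200 nmole of a random double-stranded 16-mer DNA library in Tris/NaCl/DTT/glycerol buffer at room temperature for 30 min. Washing, 0.1% formaldehyde crosslinking, proximity ligation, PCR and Illumina NextSeq500 sequencing followed.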

ELK1 = target: T2, ELK1 (Homo sapiens, UniProt P19419 1-428)
T2 sequence: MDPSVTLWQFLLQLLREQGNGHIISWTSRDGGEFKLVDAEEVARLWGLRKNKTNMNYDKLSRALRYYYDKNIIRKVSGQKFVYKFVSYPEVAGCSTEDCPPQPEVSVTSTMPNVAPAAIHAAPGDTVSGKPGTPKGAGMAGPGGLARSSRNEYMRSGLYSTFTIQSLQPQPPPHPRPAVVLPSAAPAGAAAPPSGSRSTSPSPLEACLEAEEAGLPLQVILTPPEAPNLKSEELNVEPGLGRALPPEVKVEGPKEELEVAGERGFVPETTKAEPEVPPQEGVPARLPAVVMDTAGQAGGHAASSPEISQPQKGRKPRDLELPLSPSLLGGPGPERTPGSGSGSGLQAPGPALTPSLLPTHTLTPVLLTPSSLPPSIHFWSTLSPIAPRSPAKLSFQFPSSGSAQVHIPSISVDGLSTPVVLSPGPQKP
How it was run: as §1

GABPA = target: T3, GABPA (Homo sapiens, UniProt Q06546 1-454)
T3 sequence: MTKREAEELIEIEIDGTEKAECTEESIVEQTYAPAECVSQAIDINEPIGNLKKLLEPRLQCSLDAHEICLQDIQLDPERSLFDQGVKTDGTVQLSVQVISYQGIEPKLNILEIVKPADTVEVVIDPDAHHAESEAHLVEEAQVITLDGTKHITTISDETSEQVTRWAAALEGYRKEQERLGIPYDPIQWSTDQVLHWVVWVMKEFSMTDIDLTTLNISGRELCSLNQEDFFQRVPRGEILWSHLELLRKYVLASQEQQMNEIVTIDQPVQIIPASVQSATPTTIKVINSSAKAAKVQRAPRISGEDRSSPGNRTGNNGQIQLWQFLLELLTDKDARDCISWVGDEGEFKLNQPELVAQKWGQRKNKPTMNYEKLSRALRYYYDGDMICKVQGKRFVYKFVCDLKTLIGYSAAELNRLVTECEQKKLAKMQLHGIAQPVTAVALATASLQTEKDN
How it was run: as §1

ERG = target: T4, ERG (Homo sapiens, UniProt P11308 1-479)
T4 sequence: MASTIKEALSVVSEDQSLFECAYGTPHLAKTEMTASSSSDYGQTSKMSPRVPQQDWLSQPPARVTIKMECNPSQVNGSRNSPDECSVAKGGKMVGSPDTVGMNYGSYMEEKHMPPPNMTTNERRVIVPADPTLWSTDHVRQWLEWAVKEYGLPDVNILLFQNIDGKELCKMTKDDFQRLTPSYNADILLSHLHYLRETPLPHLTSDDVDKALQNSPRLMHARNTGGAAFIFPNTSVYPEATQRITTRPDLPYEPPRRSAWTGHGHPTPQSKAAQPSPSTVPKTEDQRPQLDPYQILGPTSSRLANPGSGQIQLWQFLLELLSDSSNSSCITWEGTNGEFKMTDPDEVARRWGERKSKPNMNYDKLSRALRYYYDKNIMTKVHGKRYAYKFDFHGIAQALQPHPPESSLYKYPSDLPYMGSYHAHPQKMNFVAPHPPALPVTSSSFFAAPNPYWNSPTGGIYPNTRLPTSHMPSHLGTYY
How it was run: as §1

ELF1 = ELF1 (Homo sapiens, UniProt P32519 1-619)
How it was run: as §1

EHF = target: T5, EHF (Homo sapiens, UniProt Q9NZC4 1-300)
T5 sequence: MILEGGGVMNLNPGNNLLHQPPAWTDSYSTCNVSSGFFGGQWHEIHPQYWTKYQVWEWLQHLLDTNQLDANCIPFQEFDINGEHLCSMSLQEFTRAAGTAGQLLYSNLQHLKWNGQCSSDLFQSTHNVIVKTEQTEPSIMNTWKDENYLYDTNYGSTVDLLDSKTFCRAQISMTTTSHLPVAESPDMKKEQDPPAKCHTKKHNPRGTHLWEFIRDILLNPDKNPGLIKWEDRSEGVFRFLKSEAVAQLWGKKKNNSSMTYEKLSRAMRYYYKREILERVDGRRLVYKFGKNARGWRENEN
How it was run: as §1

SPI1 = SPI1 (Homo sapiens, UniProt P17947 1-270)
How it was run: as §1

SPIB = SPIB (Homo sapiens, UniProt Q01892 1-262)
How it was run: as §1

ELK3 = target: T6, ELK3 (Homo sapiens, UniProt P41970 1-407)
T6 sequence: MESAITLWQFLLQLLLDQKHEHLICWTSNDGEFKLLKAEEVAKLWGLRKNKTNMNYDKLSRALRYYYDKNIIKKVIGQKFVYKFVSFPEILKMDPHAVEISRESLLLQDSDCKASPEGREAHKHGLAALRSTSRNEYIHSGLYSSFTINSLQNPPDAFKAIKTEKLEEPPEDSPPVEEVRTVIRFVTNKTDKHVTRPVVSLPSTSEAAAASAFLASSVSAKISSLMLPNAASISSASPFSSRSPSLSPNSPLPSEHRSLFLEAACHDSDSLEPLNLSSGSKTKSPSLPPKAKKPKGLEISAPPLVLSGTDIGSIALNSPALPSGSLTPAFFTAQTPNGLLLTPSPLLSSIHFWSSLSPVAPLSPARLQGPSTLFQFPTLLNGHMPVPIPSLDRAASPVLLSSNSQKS
How it was run: as §1

FEV = target: T7, FEV (Homo sapiens, UniProt Q99581 1-238)
T7 sequence: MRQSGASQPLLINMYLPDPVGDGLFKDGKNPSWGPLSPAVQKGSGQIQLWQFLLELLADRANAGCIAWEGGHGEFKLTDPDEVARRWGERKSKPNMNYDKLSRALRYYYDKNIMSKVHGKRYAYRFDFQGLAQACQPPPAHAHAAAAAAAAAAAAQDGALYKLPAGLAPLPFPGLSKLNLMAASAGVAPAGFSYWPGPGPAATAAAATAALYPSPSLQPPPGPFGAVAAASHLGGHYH
How it was run: as §1

ETV5 = ETV5 (Homo sapiens, UniProt P41161 1-510)
How it was run: as §1

SPIC = target: T8, SPIC (Homo sapiens, UniProt Q8N5J4 1-248)
T8 sequence: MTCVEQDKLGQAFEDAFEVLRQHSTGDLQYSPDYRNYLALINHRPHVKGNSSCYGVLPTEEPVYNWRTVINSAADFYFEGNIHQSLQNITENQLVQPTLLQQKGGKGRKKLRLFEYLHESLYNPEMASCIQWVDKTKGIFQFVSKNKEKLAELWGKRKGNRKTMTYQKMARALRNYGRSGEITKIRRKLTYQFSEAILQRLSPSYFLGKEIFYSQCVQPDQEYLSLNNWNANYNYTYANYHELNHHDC
How it was run: as §1

ELF4 = ELF4 (Homo sapiens, UniProt Q99607 1-663)
How it was run: as §1

ELK4 = target: T9, ELK4 (Homo sapiens, UniProt P28324-2 1-405)
T9 sequence: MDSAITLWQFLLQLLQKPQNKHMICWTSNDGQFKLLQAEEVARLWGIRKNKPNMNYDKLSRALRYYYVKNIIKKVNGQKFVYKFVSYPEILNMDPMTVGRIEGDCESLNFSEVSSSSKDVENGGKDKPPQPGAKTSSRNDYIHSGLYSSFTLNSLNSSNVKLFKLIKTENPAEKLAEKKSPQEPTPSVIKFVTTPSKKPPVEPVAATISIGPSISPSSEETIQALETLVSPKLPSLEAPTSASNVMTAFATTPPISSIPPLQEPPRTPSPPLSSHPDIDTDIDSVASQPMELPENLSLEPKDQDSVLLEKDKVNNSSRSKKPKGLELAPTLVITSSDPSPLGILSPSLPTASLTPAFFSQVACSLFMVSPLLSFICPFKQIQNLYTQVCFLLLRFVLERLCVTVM
How it was run: as §1

ETV2 = target: T10, ETV2 (Homo sapiens, UniProt O00321 1-342)
T10 sequence: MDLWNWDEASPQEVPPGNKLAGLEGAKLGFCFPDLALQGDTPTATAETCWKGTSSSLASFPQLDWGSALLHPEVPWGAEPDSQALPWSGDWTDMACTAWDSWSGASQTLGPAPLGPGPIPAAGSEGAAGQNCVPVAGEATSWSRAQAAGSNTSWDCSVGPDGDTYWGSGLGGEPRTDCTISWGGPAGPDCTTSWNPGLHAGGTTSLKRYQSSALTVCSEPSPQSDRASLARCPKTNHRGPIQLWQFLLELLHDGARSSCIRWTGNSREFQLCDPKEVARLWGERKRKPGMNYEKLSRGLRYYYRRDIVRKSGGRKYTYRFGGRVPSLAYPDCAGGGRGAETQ
How it was run: as §1

ETV1 = ETV1 (Homo sapiens, UniProt P50549 1-477)
How it was run: as §1

Sequence of ELF4 (Q99607 whole entry): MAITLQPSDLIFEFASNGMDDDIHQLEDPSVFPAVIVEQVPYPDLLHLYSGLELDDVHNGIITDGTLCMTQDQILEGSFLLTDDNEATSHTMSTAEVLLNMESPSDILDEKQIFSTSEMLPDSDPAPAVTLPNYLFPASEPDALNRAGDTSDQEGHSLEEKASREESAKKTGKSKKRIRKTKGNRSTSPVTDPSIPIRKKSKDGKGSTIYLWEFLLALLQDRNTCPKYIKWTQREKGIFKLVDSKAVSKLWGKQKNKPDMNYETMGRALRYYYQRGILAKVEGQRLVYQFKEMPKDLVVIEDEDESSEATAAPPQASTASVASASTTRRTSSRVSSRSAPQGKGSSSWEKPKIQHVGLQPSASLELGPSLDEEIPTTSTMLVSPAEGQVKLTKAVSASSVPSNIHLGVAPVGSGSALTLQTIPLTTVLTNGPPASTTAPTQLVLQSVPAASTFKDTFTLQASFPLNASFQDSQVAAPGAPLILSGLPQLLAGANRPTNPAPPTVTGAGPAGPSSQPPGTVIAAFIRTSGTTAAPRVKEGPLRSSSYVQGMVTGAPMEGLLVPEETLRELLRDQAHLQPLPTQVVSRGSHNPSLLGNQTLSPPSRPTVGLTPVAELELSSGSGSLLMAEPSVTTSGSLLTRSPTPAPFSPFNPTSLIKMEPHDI
Sequence of ETV5 (P41161 whole entry): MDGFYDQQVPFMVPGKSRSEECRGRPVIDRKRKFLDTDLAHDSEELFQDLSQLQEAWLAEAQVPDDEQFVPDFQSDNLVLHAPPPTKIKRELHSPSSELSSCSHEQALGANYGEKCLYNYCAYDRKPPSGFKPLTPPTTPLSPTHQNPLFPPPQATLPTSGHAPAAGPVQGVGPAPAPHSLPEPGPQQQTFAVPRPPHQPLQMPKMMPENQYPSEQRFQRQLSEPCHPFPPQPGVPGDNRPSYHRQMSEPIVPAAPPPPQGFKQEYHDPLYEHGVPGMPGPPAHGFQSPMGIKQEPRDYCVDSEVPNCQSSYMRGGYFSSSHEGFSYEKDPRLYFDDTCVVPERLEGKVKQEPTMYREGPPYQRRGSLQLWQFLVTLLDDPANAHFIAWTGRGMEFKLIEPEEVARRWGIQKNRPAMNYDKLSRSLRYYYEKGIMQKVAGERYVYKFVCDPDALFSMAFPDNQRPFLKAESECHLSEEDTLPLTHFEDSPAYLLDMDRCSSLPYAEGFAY
Sequence of ELF1 (P32519 whole entry): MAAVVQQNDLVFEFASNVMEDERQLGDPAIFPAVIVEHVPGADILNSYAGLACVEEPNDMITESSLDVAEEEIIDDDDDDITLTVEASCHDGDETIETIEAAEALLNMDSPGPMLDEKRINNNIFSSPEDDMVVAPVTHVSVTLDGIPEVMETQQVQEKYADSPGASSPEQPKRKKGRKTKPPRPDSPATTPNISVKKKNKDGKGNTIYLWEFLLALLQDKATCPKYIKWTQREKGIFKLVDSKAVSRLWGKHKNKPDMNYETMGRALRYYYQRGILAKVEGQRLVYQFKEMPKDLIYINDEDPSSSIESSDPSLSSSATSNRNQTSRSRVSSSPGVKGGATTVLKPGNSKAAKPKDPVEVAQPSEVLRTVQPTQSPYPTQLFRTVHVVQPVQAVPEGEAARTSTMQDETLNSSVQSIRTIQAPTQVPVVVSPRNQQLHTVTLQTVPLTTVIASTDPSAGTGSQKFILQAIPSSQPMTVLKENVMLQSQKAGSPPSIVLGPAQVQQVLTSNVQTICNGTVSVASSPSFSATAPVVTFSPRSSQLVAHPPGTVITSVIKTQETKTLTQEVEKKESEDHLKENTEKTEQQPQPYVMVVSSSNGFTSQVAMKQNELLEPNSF
Sequence of ETV1 (P50549 whole entry): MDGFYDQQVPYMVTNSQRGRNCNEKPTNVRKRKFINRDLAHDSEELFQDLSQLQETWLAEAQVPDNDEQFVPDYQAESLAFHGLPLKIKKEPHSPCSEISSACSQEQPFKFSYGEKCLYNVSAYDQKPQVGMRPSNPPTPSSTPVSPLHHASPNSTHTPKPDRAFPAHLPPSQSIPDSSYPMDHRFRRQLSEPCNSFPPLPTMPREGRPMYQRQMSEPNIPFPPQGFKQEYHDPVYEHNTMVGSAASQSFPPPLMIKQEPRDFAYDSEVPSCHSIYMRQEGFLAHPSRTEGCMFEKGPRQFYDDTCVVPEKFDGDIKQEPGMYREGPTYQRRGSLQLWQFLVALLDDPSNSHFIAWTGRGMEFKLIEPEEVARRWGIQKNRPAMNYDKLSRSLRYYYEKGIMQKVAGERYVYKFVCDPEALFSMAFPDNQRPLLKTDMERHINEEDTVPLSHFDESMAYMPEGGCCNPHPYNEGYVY
Sequence of SPIB (Q01892 whole entry): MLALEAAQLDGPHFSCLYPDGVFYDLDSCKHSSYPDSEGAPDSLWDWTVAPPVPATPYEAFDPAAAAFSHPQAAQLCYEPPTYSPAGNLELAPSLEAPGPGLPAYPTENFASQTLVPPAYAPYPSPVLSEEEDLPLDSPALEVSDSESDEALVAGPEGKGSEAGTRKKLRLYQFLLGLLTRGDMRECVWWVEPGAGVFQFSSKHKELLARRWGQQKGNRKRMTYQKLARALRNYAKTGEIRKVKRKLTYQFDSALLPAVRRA

Sequence | binding signal (FLI1) | binding signal (ELK1) | binding signal (GABPA) | binding signal (ERG) | binding signal (ELF1) | binding signal (EHF) | binding signal (SPI1) | binding signal (SPIB) | binding signal (ELK3) | binding signal (FEV) | binding signal (ETV5) | binding signal (SPIC) | binding signal (ELF4) | binding signal (ELK4) | binding signal (ETV2) | binding signal (ETV1)
GGTCCC | 1.13 fold enrichment (6-mer frequency, TF over GST control) | 1.21 fold enrichment (6-mer frequency, TF over GST control) | 1.16 fold enrichment (6-mer frequency, TF over GST control) | 1.21 fold enrichment (6-mer frequency, TF over GST control) | 1.17 fold enrichment (6-mer frequency, TF over GST control) | 1.19 fold enrichment (6-mer frequency, TF over GST control) | 1.1 fold enrichment (6-mer frequency, TF over GST control) | 1.31 fold enrichment (6-mer frequency, TF over GST control) | 1.16 fold enrichment (6-mer frequency, TF over GST control) | 1.1 fold enrichment (6-mer frequency, TF over GST control) | 1.13 fold enrichment (6-mer frequency, TF over GST control) | 1.18 fold enrichment (6-mer frequency, TF over GST control) | 1.16 fold enrichment (6-mer frequency, TF over GST control) | 1.29 fold enrichment (6-mer frequency, TF over GST control) | 1.16 fold enrichment (6-mer frequency, TF over GST control) | 1.3 fold enrichment (6-mer frequency, TF over GST control)
GCACTG | 1.18 fold enrichment (6-mer frequency, TF over GST control) | 1.12 fold enrichment (6-mer frequency, TF over GST control) | 1.14 fold enrichment (6-mer frequency, TF over GST control) | 1.07 fold enrichment (6-mer frequency, TF over GST control) | 1.1 fold enrichment (6-mer frequency, TF over GST control) | 1.12 fold enrichment (6-mer frequency, TF over GST control) | 1.14 fold enrichment (6-mer frequency, TF over GST control) | 1.05 fold enrichment (6-mer frequency, TF over GST control) | 1.06 fold enrichment (6-mer frequency, TF over GST control) | 1.12 fold enrichment (6-mer frequency, TF over GST control) | 1.05 fold enrichment (6-mer frequency, TF over GST control) | 1.08 fold enrichment (6-mer frequency, TF over GST control) | 1.07 fold enrichment (6-mer frequency, TF over GST control) | 1.03 fold enrichment (6-mer frequency, TF over GST control) | 1.22 fold enrichment (6-mer frequency, TF over GST control) | 1.08 fold enrichment (6-mer frequency, TF over GST control)
TGGCCC | 1.02 fold enrichment (6-mer frequency, TF over GST control) | 1.13 fold enrichment (6-mer frequency, TF over GST control) | 1.24 fold enrichment (6-mer frequency, TF over GST control) | 1.13 fold enrichment (6-mer frequency, TF over GST control) | 1.05 fold enrichment (6-mer frequency, TF over GST control) | 1.02 fold enrichment (6-mer frequency, TF over GST control) | 1.17 fold enrichment (6-mer frequency, TF over GST control) | 1.12 fold enrichment (6-mer frequency, TF over GST control) | 1.16 fold enrichment (6-mer frequency, TF over GST control) | 1.09 fold enrichment (6-mer frequency, TF over GST control) | 1.12 fold enrichment (6-mer frequency, TF over GST control) | 1.18 fold enrichment (6-mer frequency, TF over GST control) | 1.14 fold enrichment (6-mer frequency, TF over GST control) | 1.19 fold enrichment (6-mer frequency, TF over GST control) | 1.18 fold enrichment (6-mer frequency, TF over GST control) | 1.15 fold enrichment (6-mer frequency, TF over GST control)
